Measurements as given in PubChem BioAssay (NCATS).
Records with an inconclusive call do not appear. Where a call stands in place of a potency, no number is given. Unmarked numbers belong to inactive results. The source made the active and inactive calls. Calls follow the shape of the dose curve; as a rule, active = well fitted curve in the direction sought with a large enough effect; inconclusive = small, poorly fitted or top-dose-only effect, or another doubt; inactive = no such curve, though single readings can be large; an effect the other way counts as inactive or inconclusive.

Experiments:
[1] = biological target: Lysine-specific demethylase 5B (Homo sapiens) (UniProt Q9UGL1); test: Optimization screen for KDM5B Histone Demethylases FDH coupled qHTS against the LOPAC library (AID 1347166)
In short: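 KDM5BDeltaAP (200nM final) in 50mM HEPES pH 7.5, 0.01% Tween-20 was preincubated with compound for 10 min at room temperature. A substrate mix of 12.5uM H3K4Me3, 25uM a-ketoglutarate, ascorbate, Fe2+, NAD+ and formaldehyde dehydrogenase was then added. NADH fluorescence (340/450 nm) was read initially and after 30 min.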

[2] = qHTS to identify inhibitors of the type 1 interferon - major histocompatibility complex class I in skeletal muscle: primary screen against the NCATS LOPAC collection (AID 1347405);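 also: lytic HiBiT luminescence reporting HLA-B protein level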; also: potency is read from the fitted curve at half-maximal effect
In short: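 After 24 h at 37 C with compounds (7-point, 1:4.3 dilutions, 46 uM top final) plus 4 ng/ml IFN-beta, luminescence from lytic HiBiT detection was measured. HLA-B*08:01 in C25cl48 myoblasts carried an endogenous C-terminal HiBiT tag; medium lacked dexamethasone.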

[3] = qHTS to identify inhibitors of the type 1 interferon - major histocompatibility complex class I in skeletal muscle: primary screen against the NCATS Pharmaceutical Collection (AID 1347407);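 also: luminescence of HiBiT knocked into endogenous HLA-B as interferon-induced MHC class I level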; also: potency is read from the fitted curve at half-maximal effect
In short: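 Luminescence from HiBiT-tagged endogenous HLA-B*08:01 served as the read-out of IFN-beta-induced MHC class I in CRISPR-engineered C25cl48 myoblasts. Cells received 4 ng/ml IFN-beta plus compound (high final 46 uM, […]) for 24 h.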

[4] = test system: Zika virus NS2B-NS3 protease (linked construct); test: Primary screen NINDS Rhodamine qHTS for Zika virus inhibitors (AID 1347160); also: nearly all actives have a fitted effect of over 55% in size
In short: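 Single-chain NS2B-NS3 protease, 25 nM, pH 8.0; compounds preincubated 15 min. Activity: Rhodamine110 release from 1.5 microM substrate over 15 min, room temperature, data fitted to 4-parameter Hill.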

[5] = Confirmatory screen NINDS Rhodamine qHTS for Zika virus inhibitors (AID 1347161); conditions: purified enzyme assay, Rhodamine110 substrate fluorescence, 15 min; also: potency is read from the fitted curve at half-maximal effect; nearly all actives have a fitted effect of over 60% in size
In short: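 In 10 mM Tris-HCl pH 8.0 containing 0.01% Tween 20, linked NS2B-NS3 protease (25 nM final) is exposed to test compounds for 15 min. Cleavage of 1.5 microM Rhodamine110 substrate is tracked by fluorescence over 15 min.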

[6] = Vero cells viability qHTS for Zika virus inhibitors (AID 1347167)
In short: (§1)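 Luminescent ATP readout (CellTiter Glo) after 30 min at 37 degrees C gives viability; cells in DMEM + 4% FBS were treated 24 to 48 hours with compound, following overnight attachment.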

[7] = HepG2 cells viability qHTS for Zika virus inhibitors (AID 1347168)
In short: as §1

[8] = Tertiary RLuc qRT-PCR qHTS assay for Zika virus inhibitors (AID 1347169); also: top concentration of the series differs between compounds; nearly all actives have a fitted effect of over 55% in size
In short: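 Vero, 1,000 cells/well, o/n 37 C; cpd pinned in DMSO; ZIKV-RLuc Cambodian, MOI 1-2, 48-72 h 37 C; live-cell RLuc substrate, lum read at 1-1.5 h.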

Sequence of Lysine-specific demethylase 5B (Homo sapiens) (Q9UGL1 whole entry, looked up): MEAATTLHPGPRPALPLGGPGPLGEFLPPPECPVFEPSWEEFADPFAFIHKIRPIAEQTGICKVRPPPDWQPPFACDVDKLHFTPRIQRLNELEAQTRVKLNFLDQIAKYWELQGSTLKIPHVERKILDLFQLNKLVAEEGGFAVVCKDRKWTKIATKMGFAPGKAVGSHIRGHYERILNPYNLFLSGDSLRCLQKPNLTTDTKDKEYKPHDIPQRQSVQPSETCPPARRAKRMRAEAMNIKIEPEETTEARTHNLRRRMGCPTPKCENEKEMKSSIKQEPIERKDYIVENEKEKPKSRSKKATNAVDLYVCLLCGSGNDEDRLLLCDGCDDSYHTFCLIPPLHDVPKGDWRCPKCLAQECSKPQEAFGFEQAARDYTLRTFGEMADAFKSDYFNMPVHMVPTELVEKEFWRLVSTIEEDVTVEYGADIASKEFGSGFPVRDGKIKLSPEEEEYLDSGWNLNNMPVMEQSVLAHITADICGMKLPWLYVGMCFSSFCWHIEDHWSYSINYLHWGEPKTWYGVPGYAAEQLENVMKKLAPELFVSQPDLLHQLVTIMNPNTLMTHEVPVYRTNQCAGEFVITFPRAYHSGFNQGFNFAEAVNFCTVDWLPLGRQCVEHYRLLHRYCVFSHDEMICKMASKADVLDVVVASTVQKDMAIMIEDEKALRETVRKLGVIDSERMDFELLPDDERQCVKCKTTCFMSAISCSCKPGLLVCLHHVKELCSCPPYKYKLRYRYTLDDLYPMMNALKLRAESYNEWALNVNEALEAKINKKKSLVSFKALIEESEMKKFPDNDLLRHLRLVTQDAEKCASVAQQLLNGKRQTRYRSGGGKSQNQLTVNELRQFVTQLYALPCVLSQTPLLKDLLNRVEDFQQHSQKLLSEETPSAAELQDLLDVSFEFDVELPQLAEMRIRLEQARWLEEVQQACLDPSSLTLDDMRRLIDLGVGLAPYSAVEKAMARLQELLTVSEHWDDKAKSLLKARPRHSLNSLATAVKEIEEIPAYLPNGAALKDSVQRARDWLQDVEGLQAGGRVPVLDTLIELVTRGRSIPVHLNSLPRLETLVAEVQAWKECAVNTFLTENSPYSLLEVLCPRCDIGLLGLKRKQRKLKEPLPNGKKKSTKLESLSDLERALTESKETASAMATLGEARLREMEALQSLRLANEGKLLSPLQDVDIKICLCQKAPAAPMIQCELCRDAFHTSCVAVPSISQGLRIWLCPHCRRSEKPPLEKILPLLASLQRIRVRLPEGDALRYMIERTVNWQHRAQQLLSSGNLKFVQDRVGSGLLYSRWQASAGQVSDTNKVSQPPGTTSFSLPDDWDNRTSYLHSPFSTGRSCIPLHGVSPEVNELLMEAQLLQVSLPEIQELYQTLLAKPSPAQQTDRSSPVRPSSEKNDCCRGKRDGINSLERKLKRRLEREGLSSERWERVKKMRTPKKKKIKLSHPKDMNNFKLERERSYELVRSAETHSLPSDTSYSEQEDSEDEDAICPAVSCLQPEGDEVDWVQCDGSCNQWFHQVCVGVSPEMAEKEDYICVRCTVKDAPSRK

**Q.** What does the source list for `CC(CN1c2ccccc2Sc2ccccc21)N(C)C` (stereo unspecified)?
**A.** outcome [1]: inactive; Potency [2]: inactive; Potency [3]: inactive

**Q.** What does the source list for `CN(C)CCC=C1c2ccccc2CCc2ccccc21`?
**A.** outcome [1]: inactive; Potency [2]: inactive; Potency [3]: inactive

**Q.** What does the source list for `C[C@]12CC[C@@H]3c4ccc(O)cc4CC[C@H]3[C@@H]1CCC2=O`?
**A.** outcome [1]: inactive; Potency [2]: inactive; Potency [3]: inactive

**Q.** For `CC1=C(/C=C/C(C)=C/C=C/C(C)=C/C(=O)O)C(C)(C)CCC1`, which outcome [1] is on record?
**A.** The outcome was “inactive”.

**Q.** What about the Potency [2] of the same compound?
**A.** The Potency was “inactive”.

**Q.** What about the Potency [3] of the same compound?
**A.** The Potency was “inactive”.

**Q.** For `CN1CCN(C2Cc3ccccc3Sc3ccc(Cl)cc32)CC1` (stereo unspecified), which outcome [1] is on record?
**A.** Its outcome is “inactive”.

**Q.** With `CC(CN(C)C)CN1c2ccccc2CCc2ccccc21` (stereo unspecified) as the compound, how does the outcome [1] read?
**A.** Its outcome is “inactive”.

**Q.** And the Potency [2]?
**A.** The Potency was “inactive”.

**Q.** And the Potency [3]?
**A.** Its Potency is “inactive”.

**Q.** Which results are given for `CC(=O)OCC(=O)[C@@]1(O)CC[C@H]2[C@@H]3CCC4=CC(=O)CC[C@]4(C)[C@H]3C(=O)C[C@@]21C`?
**A.** outcome [1]: inactive; Potency [2]: inactive; Potency [3]: inactive

**Q.** For `CC(C)(C)c1onc(OCP(=O)(O)O)c1CC(N)C(=O)O` (stereo unspecified), which outcome [1] is on record?
**A.** The outcome was “inactive”.

**Q.** And the Potency [2]?
**A.** Its Potency is “inactive”.

**Q.** For `CC1=C(CC(=O)O)c2cc(F)ccc2/C1=C\c1ccc(S(C)(=O)=O)cc1`, which outcome [1] is on record?
**A.** The outcome was “inactive”.

**Q.** And the Potency [2]?
**A.** Its Potency is “inactive”.

**Q.** And the Potency [3]?
**A.** The Potency was “inactive”.

**Q.** Which outcome [1] does the source give for `CC(C)C(=O)c1c(C(C)C)nn2ccccc12` here?
**A.** The outcome was “inactive”.

**Q.** What about the Potency [2] of the same compound?
**A.** Its Potency is “inactive”.

**Q.** With `CCN(CC)CCCC(C)Nc1c2ccc(Cl)cc2nc2ccc(OC)cc12` (stereo unspecified) as the compound, how does the Potency [4] read?
**A.** The Potency was “inactive”.

**Q.** And the Potency [3]?
**A.** Its Potency is “inactive”.

**Q.** With `CC(C)(C)[C@]1(O)CCN2C[C@H]3c4ccccc4CCc4cccc(c43)[C@@H]2C1` as the compound, how does the outcome [1] read?
**A.** Its outcome is “inactive”.

**Q.** And the Potency [2]?
**A.** The Potency was “inactive”.

**Q.** Which results are given for `C[C@](N)(Cc1ccc(O)cc1)C(=O)O`?
**A.** outcome [1]: inactive; Potency [2]: inactive; activity change, negative = inhibition [3]: -0.196% [at 3.83 µM]

**Q.** With `CN(C)CC[C@@H](c1ccc(Cl)cc1)c1ccccn1` as the compound, how does the outcome [1] read?
**A.** The outcome was “inactive”.

**Q.** What about the Potency [2] of the same compound?
**A.** The Potency was “inactive”.

**Q.** And the Potency [3]?
**A.** Its Potency is “inactive”.

**Q.** Which results are given for `NC(N)=NCCC[C@H](N)C(=O)O`?
**A.** outcome [1]: inactive; Potency [2]: inactive

**Q.** Which results are given for `O=C1N=C(O)CN1/N=C/c1ccc(-c2ccc([N+](=O)[O-])cc2)o1`?
**A.** outcome [1]: inactive; Potency [2]: inactive

**Q.** With `CCCn1cnc2c1c(=O)n(CCCCC(C)=O)c(=O)n2C` as the compound, how does the outcome [1] read?
**A.** Its outcome is “inactive”.

**Q.** And the Potency [2]?
**A.** The Potency was “inactive”.

**Q.** And the Potency [3]?
**A.** The Potency was “inactive”.

**Q.** Which results are given for `C[C@]12C[C@H](O)[C@H]3[C@@H](CCC4=CC(=O)CC[C@@]43C)[C@@H]1CC[C@@H]2C(=O)CO`?
**A.** outcome [1]: inactive; Potency [2]: inactive

**Q.** Which results are given for `COCCOC(=O)C1=C(C)NC(C)=C(C(=O)OC/C=C/c2ccccc2)C1c1cccc([N+](=O)[O-])c1` (stereo unspecified)?
**A.** outcome [1]: inactive; Potency [2]: 22.4 µM (active)

**Q.** Which results are given for `CCN(CC)CCOC(=O)C1(C2CCCCC2)CCCCC1`?
**A.** outcome [1]: inactive; Potency [2]: inactive; Potency [3]: inactive

**Q.** Which outcome [1] does the source give for `CSc1ccc2c(c1)N(CCC1CCCCN1C)c1ccccc1S2` (stereo unspecified) here?
**A.** Its outcome is “inactive”.

**Q.** With `CCN(CC)C(C)CN1c2ccccc2Sc2ccccc21` (stereo unspecified) as the compound, how does the outcome [1] read?
**A.** Its outcome is “inactive”.

**Q.** What about the Potency [2] of the same compound?
**A.** Its Potency is “inactive”.

**Q.** Which Potency [5] does the source give for `COc1ccc2c(c1)C(=O)N(CCc1ccc(S(=O)(=O)NC(=O)NC3CCCCC3)cc1)C(=O)C2(C)C` here?
**A.** The Potency was 31.2 µM (active).

**Q.** Which results are given for `CN(C)CCOC(C)(c1ccccc1)c1ccccn1` (stereo unspecified)?
**A.** outcome [1]: inactive; Potency [2]: inactive; Potency [3]: inactive

**Q.** With `C#CCN(C)Cc1ccccc1` as the compound, how does the outcome [1] read?
**A.** The outcome was “inactive”.

**Q.** And the Potency [2]?
**A.** Its Potency is “inactive”.

**Q.** And the Potency [3]?
**A.** The Potency was “inactive”.

**Q.** With `N=c1c[n+](N2CCOCC2)[n-]o1` as the compound, how does the outcome [1] read?
**A.** Its outcome is “inactive”.

**Q.** And the Potency [2]?
**A.** The Potency was “inactive”.

**Q.** With `CN(C)CCCN1c2ccccc2CCc2ccccc21` as the compound, how does the outcome [1] read?
**A.** The outcome was “inactive”.

**Q.** For `CC[C@H]1CN2CCc3cc(OC)c(OC)cc3[C@@H]2C[C@@H]1C[C@H]1NCCc2cc(OC)c(OC)cc21`, which outcome [1] is on record?
**A.** The outcome was “inactive”.

**Q.** What about the Potency [2] of the same compound?
**A.** Its Potency is 0.282 µM (active).

**Q.** And the Potency [3]?
**A.** The Potency was 0.264 µM (active).

**Q.** Which Potency [3] does the source give for `CO/N=C(\C(=O)N[C@@H]1C(=O)N2C(C(=O)O)=C(CSc3nc(=O)c(O)nn3C)CS[C@H]12)c1csc(N)n1` here?
**A.** Its Potency is “inactive”.

**Q.** For `COC(=O)[C@H]1[C@H]2C[C@@H]3c4[nH]c5cc(OC)ccc5c4CCN3C[C@H]2C[C@@H](OC(=O)COc2ccc(OC)cc2)[C@@H]1OC`, which Potency [3] is on record?
**A.** Its Potency is “inactive”.

**Q.** Which Potency [3] does the source give for `O=C(Oc1ccccc1C(=O)O)c1ccccc1O` here?
**A.** The Potency was “inactive”.

**Q.** Which Potency [2] does the source give for `CNCCCC1c2ccccc2C=Cc2ccccc21` here?
**A.** The Potency was “inactive”.

**Q.** What about the Potency [3] of the same compound?
**A.** The Potency was “inactive”.

**Q.** What does the source list for `OCCN1CCN(CCCN2c3ccccc3Sc3ccc(Cl)cc32)CC1`?
**A.** outcome [1]: inactive; Potency [3]: inactive

**Q.** With `Nc1ccc(S(=O)(=O)NC(=O)c2ccccc2)cc1` as the compound, how does the Potency [3] read?
**A.** The Potency was “inactive”.

**Q.** With `OCC(CO)N[C@H]1C[C@](O)(CO)[C@@H](O)[C@H](O)[C@H]1O` as the compound, how does the Potency [3] read?
**A.** Its Potency is “inactive”.

**Q.** Which Potency [2] does the source give for `CC(=O)c1ccc2c(c1)N(CCCN(C)C)c1ccccc1S2` here?
**A.** The Potency was “inactive”.

**Q.** And the Potency [3]?
**A.** Its Potency is “inactive”.

**Q.** Which outcome [1] does the source give for `NC1CCN(c2cccc(Cl)n2)CC1` here?
**A.** The outcome was “inactive”.

**Q.** And the Potency [3]?
**A.** The Potency was “inactive”.

**Q.** Which Potency [2] does the source give for `CC(C)NC[C@H](O)c1ccc(O)c(O)c1` here?
**A.** Its Potency is “inactive”.

**Q.** Which Potency [3] does the source give for `NC(=O)NC(=O)Cc1ccccc1` here?
**A.** The Potency was “inactive”.

**Q.** With `CCCCCCCCCCCCCCCC(=O)NCCO` as the compound, how does the outcome [1] read?
**A.** Its outcome is “inactive”.

**Q.** What about the Potency [3] of the same compound?
**A.** Its Potency is “inactive”.

**Q.** For `C[C@H](NC(CCc1ccccc1)C(=O)O)C(=O)N1CCC[C@H]1C(=O)O` (stereo partly specified), which Potency [2] is on record?
**A.** The Potency was “inactive”.

**Q.** For `O=C(O)CC(O)C(=O)O` (stereo unspecified), which Potency [3] is on record?
**A.** Its Potency is “inactive”.

**Q.** For `N[C@H](C(=O)O)c1ccc(O)cc1`, which Potency [6] is on record?
**A.** The Potency was “inactive”.

**Q.** What about the outcome [7] of the same compound?
**A.** The outcome was “inactive”.

**Q.** And the Potency [8]?
**A.** The Potency was “inactive”.

**Q.** And the Potency [3]?
**A.** The Potency was “inactive”.

**Q.** Which Potency [3] does the source give for `CC[C@@]1(c2ccccc2)NC(=O)N(C)C1=O` here?
**A.** Its Potency is “inactive”.

**Q.** Which Potency [3] does the source give for `C[C@@H](O)[C@H](N)C(=O)O` here?
**A.** The Potency was “inactive”.

**Q.** With `CCOC(=O)c1ccc(O)cc1` as the compound, how does the Potency [3] read?
**A.** The Potency was “inactive”.

**Q.** Which Potency [6] does the source give for `NC1[C@H]2CN(c3nc4c(cc3F)c(=O)c(C(=O)O)cn4-c3ccc(F)cc3F)C[C@@H]12` (stereo partly specified) here?
**A.** The Potency was “inactive”.

**Q.** What about the outcome [7] of the same compound?
**A.** Its outcome is “inactive”.

**Q.** What about the Potency [8] of the same compound?
**A.** Its Potency is “inactive”.

**Q.** For `O=C1OC(OC(=O)c2cccnc2Nc2cccc(C(F)(F)F)c2)c2ccccc21` (stereo unspecified), which Potency [3] is on record?
**A.** Its Potency is “inactive”.
